Most compounds without a hit are left out; they make up all but 7.5% or so of the library.
NPC1 prom act – activates the NPC1 promoter. Huh7 NPC1 promoter luciferase reporter, 24 h. Potency, µM (series often up to 9.22 µM), actives largely listed as activators. actives 2.4% (n = 320,000). AID 485313; also: nearly all actives have a fitted effect of over 60% in size
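Huh7 cells stably carrying NPC1 promoter–luciferase, plated in Opti-MEM with 10% FBS for 2 h, were exposed to compound in DMSO for 24 h at 37 °C; luciferase reagent was added for 10 min and luminescence read.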
ELG1 genotox – induces genotoxicity in HEK293T cells with luciferase-tagged ELG1; Potency, µM (series often up to 46 µM), actives largely listed as activators; actives 1.3% (n = 330,000); HEK293T ELG1-luciferase reporter, luminescence, 16 h; AID 504466; also: nearly all actives have a fitted effect of over 60% in size
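Step 1: seed 2,000 HEK293T ELG1-luciferase cells per well. Step 2: add compound or DMSO, incubate 16 hr at 37 °C. Step 3: ONE-Glo, 30 min at room temperature, read luminescence.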
FLuc modulator – inhibits or activates purified firefly luciferase, miR-21 counter-screen; purified FLuc, Km substrates, luminescence inhibition; actives 6.9% (n = 360,000); Potency, µM (series often up to 57.5 µM), hits mostly inhibitors; P08659; also: nearly all actives have a fitted effect of over 55% in size
Target sequence (P08659 whole entry, looked up): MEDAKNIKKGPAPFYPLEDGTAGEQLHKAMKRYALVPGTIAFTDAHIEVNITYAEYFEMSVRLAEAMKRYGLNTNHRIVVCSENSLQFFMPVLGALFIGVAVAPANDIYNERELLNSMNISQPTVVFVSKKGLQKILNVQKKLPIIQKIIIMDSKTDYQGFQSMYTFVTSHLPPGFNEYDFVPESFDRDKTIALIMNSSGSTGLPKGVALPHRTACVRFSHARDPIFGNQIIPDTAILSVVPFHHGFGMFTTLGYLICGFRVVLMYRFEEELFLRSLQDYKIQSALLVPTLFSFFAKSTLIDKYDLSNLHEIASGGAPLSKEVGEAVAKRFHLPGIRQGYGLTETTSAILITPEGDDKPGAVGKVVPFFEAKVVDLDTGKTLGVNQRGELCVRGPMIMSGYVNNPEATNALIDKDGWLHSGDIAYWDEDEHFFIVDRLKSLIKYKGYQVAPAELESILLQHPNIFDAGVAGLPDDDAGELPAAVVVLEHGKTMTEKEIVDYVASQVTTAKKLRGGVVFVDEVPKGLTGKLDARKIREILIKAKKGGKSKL
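Purified P. pyralis luciferase (10nM final) with 10uM D-luciferin and 10uM ATP (Km levels) in 50mM Tris acetate pH 7.5, 10mM Mg acetate, 0.01% Tween-20, 0.05% BSA; qHTS 6-point titration, ~60 µM downward; luminescence read.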
Rab9 promoter act – Rab9 promoter activation; Huh7 Rab9 promoter-luciferase reporter, luminescence, 24 h; Potency, µM (top dose mostly 9.22 µM), most hits filed as activators; actives 2.8% (n = 320,000); AID 485297; also: nearly all actives have a fitted effect of over 60% in size
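Stable Rab9-luc Huh7, 1500 cells/well, 2 h settle; cmpd in DMSO, 24 h, 37 °C/5% CO2; luciferase reagent 10 min RT; luminescence.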
Luc counter – Kinase-Glo luciferase inhibition (counter-screen) | actives 0.28% (n = 200,000) | Potency, µM (series often up to 38.3 µM), usual class: inhibitors | Kinase-Glo luciferase, ATP luminescence, 8 min | AID 1379; also: nearly all actives have a fitted effect of over 60% in size
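Compound is pinned into ATP-containing buffer (10 uM ATP, imidazole pH 7.2, 7 mM MgCl2). Kinase-Glo luciferase reagent is then added. Light output is recorded following an 8-min room-temperature incubation.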
SMN2 splice up – increases expression of the SMN2 splice variant; Potency, µM (top dose mostly 46.1 µM), hits mostly activators; actives 2.8% (n = 210,000); HEK293 SMN2-luciferase splicing reporter, luminescence, 30-36 h; also: nearly all actives have a fitted effect of over 55% in size
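qHTS luciferase splicing reporter: luminescence rises when SMN2 exon 7 is included in transfected HEK293 cells. Compound exposure lasted 30-36 h at 37C, with 4.5 mM final sodium butyrate as control, followed by a ONE-Glo read.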
A number is an active result; i = inactive; ? = inconclusive; nt = no result shown; [ ] = another dose, or the depositor's remark. Calls follow the shape of the dose curve; as a rule, active = well fitted curve in the direction sought with a large enough effect; inconclusive = small, poorly fitted or top-dose-only effect, or another doubt; inactive = no such curve, though single readings can be large; an effect the other way counts as inactive or inconclusive.

SMILES | NPC1 prom act | ELG1 genotox | FLuc modulator | Rab9 promoter act | Luc counter | SMN2 splice up
CC1CCN(S(=O)(=O)c2ccc3c(ccn3CC(=O)NCc3ccccc3F)c2)CC1 | nt | nt | i | nt | nt | nt
O=c1c(Br)c(N2CCCC2)cnn1-c1ccccc1 | 3.98µM | ? | 21.3µM | 2µM | i | 11.2µM
Cc1ccccc1OCC(=O)N/N=C/c1sc(=O)n(Cc2cccc(C(=O)O)c2)c1Cl | i | i | i | i | nt | nt
O=C(NCC1CCCO1)c1ccc2c3n(nc2c1)-c1ccccc1CO3 (stereo unspecified) | 1µM | ? | 4.8µM | 1.1µM | nt | nt
O=C(CSc1ccc(F)cc1)Nc1ccc(C2SCCS2)cc1 | ? | ? | 10.7µM | ? | nt | nt
COc1cccc(N2C(=O)CSC23C(=O)N(CC(=O)Nc2cccc(Cl)c2)c2ccccc23)c1 (stereo unspecified) | nt | nt | i | nt | nt | nt
Cc1ccccc1Nc1c(-c2ccncc2)nc2ccc(Br)cn12 | i | i | i | i | i | 12.6µM
CN(C(=O)COC(=O)c1cc2ccccc2cc1O)C1CCCCC1 | i | i | 19µM | i | nt | nt
O=C(NCC1CCCO1)c1cc(-c2ccccc2)on1 (stereo unspecified) | 2.51µM | 10.3µM | 15.1µM | 2.51µM | i | 35.5µM
COc1cc(Cl)c(C)cc1NC(=O)CCc1c(C)nc2cc(-c3cccc(F)c3)nn2c1C | nt | nt | i | nt | nt | i
CC(C(=O)O)c1ccc(N2Cc3ccccc3C2=O)cc1 (stereo unspecified) | 0.089µM | i | 0.27µM | 0.32µM | ? | 1.3µM
CC(=O)Nc1cc(-c2nc3cc(Cl)ccc3o2)ccc1C | nt | nt | i | nt | nt | nt
C=CCN=C(NC#N)SCc1ccccc1 | i | i | i | i | i | i
Cc1csc2nc(CCNS(=O)(=O)c3cccs3)cn12 | ? | 21µM | 24µM | ? | i | i
O=C(NCCc1ccccc1)c1cnc2sccn2c1=O | ? | ? | 17µM | 3.5µM | i | 13µM
COc1ccc2oc(=Nc3cccc(F)c3)c(C(N)=O)cc2c1 | i | i | i | i | i | i
O=C(O)c1ccccc1C(=O)NCCc1c(C(=O)O)[nH]c2ccc(F)cc12 | i | i | i | i | nt | nt
COc1ccc(C(=O)NCC(=O)OCc2ccc(Br)cc2)cc1 | i | i | i | i | i | i
COC(=O)c1ccc(Nc2ncnc3c2cnn3-c2ccccc2)cc1 | nt | nt | i | nt | nt | nt
CCC(=O)Nc1ccc2c(c1)nc1n2CCN(CCOC)C1 | i | i | i | i | nt | nt
CCOc1ccccc1CNC(=O)CCn1c(=O)c2cccn2c2ccc(F)cc21 | nt | nt | i | nt | nt | nt
COC(=O)Cn1ncc(N(C)Cc2ccccc2)c(Cl)c1=O | 2.5µM | ? | 12µM | ? | nt | nt
COCCn1c(SCC(=O)Nc2ccccc2)nc2c(oc3ccccc32)c1=O | i | 23.1µM | i | i | i | i
Cc1oc2ccc(O)c(CN3CCN(C)CC3)c2c1C(=O)Nc1ccc(C(C)C)cc1 | nt | nt | i | nt | nt | i
COc1ccc(C(=O)/C=C/Nc2ccc(S(=O)(=O)Nc3onc(C)c3C)cc2)cc1 | i | i | 7.57µM | i | i | i
SMILES | NPC1 prom act | ELG1 genotox | FLuc modulator | Rab9 promoter act | Luc counter | SMN2 splice up
C=CCn1c(=S)[nH]c2cc(-c3ccccc3)sc2c1=O | i | i | 1.9µM | i | nt | nt
CN(C(=O)c1ccco1)c1nnc(-c2ccc(F)cc2)s1 | 2.2µM | ? | 6.7µM | 3.2µM | nt | nt
CCc1ccc(NC(=O)[C@H](C)NC(=O)C2CCN(C(=O)[C@@H](NC(=O)OC(C)(C)C)C(C)C)CC2)cc1 | i | i | 21µM | i | nt | nt
O=C(Nc1ccon1)c1sc2cc(F)ccc2c1Cl | 3.16µM | ? | ? | 2.51µM | i | 22.4µM
CN(C)c1oc(/C=C/c2cccs2)nc1S(=O)(=O)c1ccccc1 | i | i | i | i | nt | nt
Cc1ccc(O)c(N=Nc2ccc(S(=O)(=O)N3CCCC3)cc2)c1 | ? | i | 15.1µM | ? | nt | nt
C/C(=N/N=C/c1ccccc1O)c1ccccc1O | i | 6.5µM | 1.1µM | ? | nt | nt
COc1cccc(/C=N/NC(=O)CNC(=O)C(c2ccccc2)c2ccccc2)c1O | i | ? | 4.8µM | i | nt | nt
COc1cc(-c2nc(Cc3ccccc3Cl)no2)cc(OC)c1OC | i | i | i | i | i | i
O=S(=O)(Nc1nc2cc3c(cc2nc1Cl)OCCO3)c1ccccc1 | i | i | ? | i | i | i
Cc1c(/C=N/Nc2ccc(F)cc2)c(O)n(C)c(=O)c1C#N | i | i | 23.9µM | i | i | nt
Cc1ccc(-n2ncc3c(NC4CCCCC4)ncnc32)cc1 | nt | nt | 0.43µM | nt | nt | nt
c1ccc(-c2cnc(CSc3nnc4ccccn34)o2)cc1 | 1.6µM | 4.1µM | 11µM | 1µM | i | 11µM
COc1cccc(-c2nc(CS(=O)(=O)CC(=O)Nc3c(C)cc(C)cc3C)c(C)o2)c1 | nt | nt | i | nt | nt | i
O=C(Nc1ccncc1)c1ccc2ccccc2c1 | ? | i | 17µM | 3.5µM | i | nt
O=C(Nc1ncc([N+](=O)[O-])s1)c1ccc2c(c1)OCO2 | 3.2µM | ? | 0.11µM | 1.3µM | nt | nt
O=C(Nc1ccc2c(c1)OCO2)c1ccc(Br)o1 | 2.51µM | 18.4µM | 23.9µM | 2.82µM | i | 11.2µM
Cc1cc(C)c(C#N)c(OCC(=O)c2ccc(Br)cc2)n1 | i | i | i | i | i | i
COc1ccc(C(=O)CN2C(=O)c3ccccc3S2(=O)=O)cc1 | i | i | 13.5µM | ? | nt | nt
CN(C)c1ccc(/C=C/C(=O)c2ccc3c(c2)OCCO3)cc1[N+](=O)[O-] | i | i | 9.5µM | i | i | i
Cc1ccc(-c2nn(-c3ccccc3)cc2C(N)=O)o1 | i | i | ? | i | i | i
Cc1cc(C(=O)N/N=C/C=C/c2ccc3c(c2)OCO3)n[nH]1 | i | i | 15µM | i | i | i
Cc1ccc2nc(-c3ccncc3)c(Nc3ccccc3C)n2c1 | nt | nt | i | nt | nt | 11.2µM
COc1ccc(C2=CCN3CCCCC3C2)c(-c2ccc(OC)c(OC)c2)c1 (stereo unspecified) | nt | i | nt | nt | nt | nt
O=C(Nc1ccc(Cl)c(Cl)c1)c1cc(S(=O)(=O)N2CCN(c3cccc(Cl)c3)CC2)ccc1F | nt | nt | i | nt | nt | nt
SMILES | NPC1 prom act | ELG1 genotox | FLuc modulator | Rab9 promoter act | Luc counter | SMN2 splice up
Cc1cccc(Nc2ncnc3c2cnn3C)c1C | nt | nt | i | nt | nt | nt
CCc1ccc(-n2c(=O)c3ccc(C(=O)NCCc4ccccc4)cc3n(Cc3ccccc3C#N)c2=O)cc1 | nt | nt | i | nt | nt | i
COc1ccc(Cl)cc1NC(=O)CCCn1c(C)c2cnn(-c3ccccc3)c(=O)c2c1C | nt | nt | i | nt | nt | i
C=CCn1cc(/C=N\NC(=O)c2cc3c(ccc4ccccc43)o2)c2ccccc21 | i | i | ? | i | i | i
CCC(=O)Nc1ccc(C(=O)Nc2ccc(Br)cc2F)cc1 | i | i | i | i | i | nt
Cc1cccc(NC(=O)c2snc3c(=O)[nH]cnc23)c1 | i | i | i | i | i | i
COc1ccc(Br)cc1Cn1nnc(C(=O)Nc2ccc(C)cc2C)c1N | nt | nt | i | nt | nt | i
NC(=O)N/N=C/c1ccc(-c2ccc(S(=O)(=O)Nc3ncccn3)cc2)o1 | i | i | i | i | nt | nt

Bioassay records as filed in PubChem.
